# Results filed as inconclusive are left out. The list shows a part of the results. The source made the active and inactive calls. Unless noted, calls follow the shape of the dose curve; as a rule, active = well fitted curve in the direction sought with a large enough effect; inconclusive = small, poorly fitted or top-dose-only effect, or another doubt; inactive = no such curve, though single readings can be large; an effect the other way counts as inactive or inconclusive.
# Assays:
# [1] = target: Ubiquitin carboxyl-terminal hydrolase 2 (Homo sapiens) (UniProt O75604); assay: qHTS for Inhibitors of Ubiquitin-specific Protease USP2a Using CHOP2 as the Reporter: K484 Substrate (AID 652173);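 also: cleavage of internally quenched K48 di-ubiquitin substrate measured as rising fluorescence over time; potency is read from the fitted curve at half-maximal effect; nearly all actives have a fitted effect of over 70% in size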
# Outline: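 Kinetic fluorescence (Ex 525/Em 598) tracked cleavage of an internally quenched K48 di-ubiquitin substrate, added as a 100 nM solution. The enzyme was added as a 5 nM USP2 solution before compound pinning, with no-enzyme controls. Buffer: Tris pH 8, beta-mercaptoethanol, CHAPS.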
# [2] = target: Calcium and integrin-binding protein 1 (Homo sapiens) (UniProt Q99828); assay: Primary qHTS for Identification of Calcium Integrin Binding Protein 1 (CIB1) Competitor (AID 1508620);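 also: GST tagged CIB1 binding a fluorescein labelled alphaIIb integrin peptide tracer; top concentration of the series differs between compounds; % is scaled to controls: 0 for no effect and ±100 for the full control effect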
# Outline: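 CIB1-GST (1 uM final) and compound incubated 15 min at room temperature before adding FITC-alphaIIb peptide tracer (100 nM final). Competition for binding read by fluorescence polarization (ex 480, em 540) after another 15 min at room temperature.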
# [3] = Counterscreen qHTS for small molecule stabilizers of the endoplasmic reticulum resident proteome: GLuc-NoTag assay (AID 1508627);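 also: SH-SY5Y cells given compound then 100 nM thapsigargin to empty ER calcium; 0% = thapsigargin alone and -100% = DMSO vehicle control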
# Outline: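 Counterscreen line: SH-SY5Y-GLuc-NoTag cells, treated with compound 19 hr before a 4 hr, 100 nM thapsigargin calcium depletion. Secreted Gaussia luciferase in the medium was measured by luminescence after coelenterazine was added (0.07x final), with cells unlysed.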
# [4] = qHTS profiling for inhibitors of Plasmodium falciparum (3D7) proliferation (AID 743322);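 also: infected erythrocytes exposed to compound for 72 h before lysis; 100% = DMSO vehicle wells and 0% = 0.29 µM artemisinin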; settings: P. falciparum 3D7 proliferation; at 28.7 µM (top of the series)
# Outline: (§1)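 Parasite DNA was quantified by SYBR Green I fluorescence (ex 485, em 535 nm) after overnight lysis in saponin/Triton buffer at room temperature. Cultures at 0.3% parasitemia and 2.5% hematocrit were first exposed to compound for 72 h at 37 C; signals were normalised to artemisinin (0.29 uM) and vehicle wells.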
# [5] = qHTS profiling for inhibitors of Plasmodium falciparum (DD2) proliferation (AID 743323; call rule not given here); settings: lower = more inhibition; at 28.7 µM (top of the series)
# Outline: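 Parasite proliferation measured via DNA-dye fluorescence, as uninfected erythrocytes lack DNA. Cultures at 0.3% parasitemia and 2.5% hematocrit incubated 72 h with compound; signal scaled between vehicle and 0.29 uM artemisinin wells.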
# [6] = qHTS profiling for inhibitors of Plasmodium falciparum (HB3) proliferation (AID 743324); settings: Plasmodium falciparum HB3 blood-stage proliferation; at 28.7 µM (top of the series);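 also: 100% = DMSO vehicle wells and 0% = artemisinin-treated control wells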
# Outline: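 SYBR Green fluorescence (485 ex/535 em) of lysed cultures, incubated overnight at room temperature in the dark, quantifies parasite DNA. Infected erythrocytes at 0.3% parasitemia and 2.5% hematocrit were exposed 72 h; values normalized to DMSO and 0.29 uM artemisinin controls.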
# [7] = qHTS profiling of the MIPE4 collection as inhibitors of Plasmodium falciparum (3D7) proliferation (AID 743344; call rule not given here;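 also: scaled between DMSO vehicle wells and 0.29 µM artemisinin as full inhibition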); settings: P. falciparum 3D7 in erythrocytes, SYBR Green DNA fluorescence, 72 h; at 28.5 µM (top of the series)
# Outline: as §1
# [8] = qHTS profiling of the MIPE4 collection as inhibitors of Plasmodium falciparum (DD2) proliferation (AID 743345; call rule not given here); settings: P. falciparum Dd2 in erythrocytes, SYBR Green DNA, 72 h; at 28.5 µM (top of the series)
# Outline: as §1
# [9] = qHTS profiling of the MIPE4 collection as inhibitors of Plasmodium falciparum (DD2) proliferation (Rep 2) (AID 743346; call rule not given here); settings: P. falciparum Dd2 in erythrocytes, SYBR Green DNA, 72 h; at 28.5 µM (top of the series)
# Outline: as §1
# [10] = qHTS profiling of the MIPE4 collection as inhibitors of Plasmodium falciparum (HB3) proliferation (AID 743347; call rule not given here;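 also: plate controls were DMSO vehicle wells for no effect and artemisinin wells for full effect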); settings: P. falciparum HB3 in erythrocytes, SYBR Green DNA, 72 h; at 28.5 µM (top of the series)
# Outline: as §1
# [11] = target: Flap endonuclease 1 (Homo sapiens) (UniProt P39748); assay: qHTS Assay for the Inhibitors of FEN1: Confirmatory Assay for Cherry-picked Compounds (AID 720498); settings: FEN1 flap cleavage, TAMRA/BHQ2 fluorogenic DNA substrate; also: potency is read from the fitted curve at half-maximal effect; nearly all actives have a fitted effect of over 60% in size
# Outline: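 Human FEN1 (10 nM reagent) was preincubated with compounds for 15 min at room temperature, then 50 nM final double-flap DNA substrate (5'-TAMRA flap, BHQ-2 quencher strand) was added. Fluorescence (ex 525/em 598 nm) was read at 0 and 15 min.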
# [12] = target: Cytochrome P450 3A4 (Homo sapiens) (UniProt P08684); assay: qHTS Assay for Inhibitors and Substrates of Cytochrome P450 3A4 (AID 884); also: % is scaled to controls: 0 for no effect and ±100 for the full control effect; nearly all actives have a fitted effect of over 50% in size
# Outline: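 Luminescent readout of luciferin produced by CYP3A4 (20 nM) dealkylation of Luciferin-PPXE, 25 uM (its KM). NADPH-driven reaction ran 60 min at RT after 10 min compound preincubation; data scaled to 57 uM ketoconazole as 100% inhibition.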
# Calcium and integrin-binding protein 1 (Homo sapiens), sequence (Q99828 whole entry, looked up): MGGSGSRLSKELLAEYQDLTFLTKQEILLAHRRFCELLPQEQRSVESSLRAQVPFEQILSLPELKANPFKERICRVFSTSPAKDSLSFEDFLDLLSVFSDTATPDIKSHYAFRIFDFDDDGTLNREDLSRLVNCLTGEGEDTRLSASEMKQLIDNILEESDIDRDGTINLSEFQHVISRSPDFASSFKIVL
# Ubiquitin carboxyl-terminal hydrolase 2 (Homo sapiens), sequence (O75604 whole entry, looked up): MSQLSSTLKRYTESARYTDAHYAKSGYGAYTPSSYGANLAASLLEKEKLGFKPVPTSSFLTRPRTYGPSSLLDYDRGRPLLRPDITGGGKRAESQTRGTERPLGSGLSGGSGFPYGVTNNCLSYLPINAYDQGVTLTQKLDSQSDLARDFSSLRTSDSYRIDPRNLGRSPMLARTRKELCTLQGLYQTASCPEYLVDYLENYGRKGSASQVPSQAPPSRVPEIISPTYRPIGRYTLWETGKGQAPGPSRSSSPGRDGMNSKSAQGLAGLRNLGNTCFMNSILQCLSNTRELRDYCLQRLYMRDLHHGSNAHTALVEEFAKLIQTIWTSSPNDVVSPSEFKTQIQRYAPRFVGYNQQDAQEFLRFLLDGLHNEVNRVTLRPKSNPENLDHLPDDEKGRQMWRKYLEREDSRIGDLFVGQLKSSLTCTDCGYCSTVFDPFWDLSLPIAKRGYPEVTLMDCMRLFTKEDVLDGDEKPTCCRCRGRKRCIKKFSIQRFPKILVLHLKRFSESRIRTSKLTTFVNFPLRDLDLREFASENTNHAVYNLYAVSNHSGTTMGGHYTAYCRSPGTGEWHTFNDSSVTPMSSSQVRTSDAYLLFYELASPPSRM
# Flap endonuclease 1 (Homo sapiens), sequence (P39748 whole entry, looked up): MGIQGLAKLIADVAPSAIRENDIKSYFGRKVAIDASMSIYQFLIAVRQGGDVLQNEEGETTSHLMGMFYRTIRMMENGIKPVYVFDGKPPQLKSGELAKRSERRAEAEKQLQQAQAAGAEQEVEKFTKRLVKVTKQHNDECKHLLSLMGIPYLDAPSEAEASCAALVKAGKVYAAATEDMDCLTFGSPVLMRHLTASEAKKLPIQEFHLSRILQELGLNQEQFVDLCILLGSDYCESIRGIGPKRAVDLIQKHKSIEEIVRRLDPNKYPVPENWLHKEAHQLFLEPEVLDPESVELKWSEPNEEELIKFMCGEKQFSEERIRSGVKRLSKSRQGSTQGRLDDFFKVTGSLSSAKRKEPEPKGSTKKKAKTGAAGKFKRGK
# Cytochrome P450 3A4 (Homo sapiens), sequence (P08684 whole entry, looked up): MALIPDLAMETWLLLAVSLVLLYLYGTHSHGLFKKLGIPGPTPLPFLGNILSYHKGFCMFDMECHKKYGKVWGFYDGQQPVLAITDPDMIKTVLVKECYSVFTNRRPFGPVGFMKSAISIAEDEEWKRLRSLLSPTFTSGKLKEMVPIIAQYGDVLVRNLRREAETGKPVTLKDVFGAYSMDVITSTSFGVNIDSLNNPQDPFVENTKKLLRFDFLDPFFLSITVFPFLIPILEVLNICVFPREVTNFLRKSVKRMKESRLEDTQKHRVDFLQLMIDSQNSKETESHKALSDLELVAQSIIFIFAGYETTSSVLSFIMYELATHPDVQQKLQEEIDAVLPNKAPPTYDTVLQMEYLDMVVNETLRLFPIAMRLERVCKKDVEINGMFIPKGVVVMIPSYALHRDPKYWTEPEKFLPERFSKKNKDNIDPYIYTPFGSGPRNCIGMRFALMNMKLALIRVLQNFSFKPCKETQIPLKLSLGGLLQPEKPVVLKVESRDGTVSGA
structure (smiles),measurement,setting,value
Cc1ccc(S(=O)(=O)Nc2cc(Cl)cc(C(=O)Nc3nc(-c4ccccc4)cs3)c2)cc1,Potency,[1],3.06 µM (active)
same,Potency,[2],inactive
Cc1ccc(S(=O)(=O)Nc2ccc(C(=O)Nc3ncc(-c4ccccc4)s3)cc2)cc1,Potency,[1],2.43 µM (active)
same,Potency,[2],inactive
COc1ccc(C2Nc3ccccc3C(=O)N2c2ccccc2)cc1COc1ccc(NC(C)=O)cc1 (stereo not drawn),Potency,[3],inactive
O=C(Nc1nc(-c2ccccc2)cs1)c1ccccc1[N+](=O)[O-],Potency,[1],12.2 µM (active)
same,Potency,[2],inactive
COc1cc(NS(=O)(=O)c2ccc(C)cc2)cc(C(=O)Nc2nc(-c3ccccc3)cs2)c1,Potency,[1],2.43 µM (active)
same,Potency,[2],inactive
Cc1ccc(S(=O)(=O)Nc2ccccc2C(=O)Nc2nc(-c3ccccc3)c(C)s2)cc1,Potency,[1],1.93 µM (active)
same,Potency,[2],inactive
Cc1ccc(NS(=O)(=O)c2ccc(C(=O)Nc3nc(-c4ccccc4)cs3)cc2)cc1,Potency,[1],3.43 µM (active)
same,Potency,[2],inactive
O=C([C@H](Cc1ccc(O[S+](=O)([O-])c2cccnc2)cc1)N[S+](=O)([O-])c1cccc2cnccc12)N1CCN(c2ccccc2)CC1,remaining parasite growth % (stronger effect = lower value),[4],0.0541%
same,"activity, percent of control",[5],4.11%
same,"remaining proliferation (% of control), lower = more inhibition",[6],0.563%
same,Potency,[2],inactive
CC(C)(C)OC(=O)N[C@@H](Cc1ccc(O[S+](=O)([O-])c2cccc3cnccc23)cc1)C(=O)N1CCN(Cc2ccccc2)CC1,"parasite growth, % of DMSO control",[7],5.32%
same,"parasite growth remaining, % of DMSO control (lower = more inhibition)",[8],7.86%
same,"parasite growth, % of control (lower = inhibition)",[9],22.5%
same,"growth, % of control",[10],10.3%
same,Potency,[2],inactive
CNC1CCC(N(Cc2ccc(OC)c(-c3ccc(C#N)cc3)c2)C(=O)c2sc3ccccc3c2Cl)CC1 (stereo not drawn),remaining parasite growth % (stronger effect = lower value),[4],-1.61%
same,"activity, percent of control",[5],-0.637%
same,"remaining proliferation (% of control), lower = more inhibition",[6],-1.57%
same,Potency,[2],inactive
COc1ccc(-c2ccc3ncnc(NCc4cccs4)c3c2)cc1OC,Potency,[11],37.9 µM (active)
same,Potency,[2],inactive
O=C([C@H](Cc1ccc(O[S+](=O)([O-])c2cccc3cccnc23)cc1)N[S+](=O)([O-])c1cccnc1)N1CCN(c2ccccc2)CC1,remaining parasite growth % (stronger effect = lower value),[4],-0.283%
same,"activity, percent of control",[5],0.179%
same,"remaining proliferation (% of control), lower = more inhibition",[6],-0.167%
same,Potency,[2],inactive
CC(C)(C)OC(=O)N[C@@H](Cc1ccc(O[S+](=O)([O-])c2cccc3cnccc23)cc1)C(=O)N1CCN(c2ccccc2)CC1,remaining parasite growth % (stronger effect = lower value),[4],-1.52%
same,"activity, percent of control",[5],-0.0871%
same,"remaining proliferation (% of control), lower = more inhibition",[6],-0.489%
same,Potency,[2],inactive
CC(C)(C)c1cc(O)c(CN)c(C(C)(C)C)c1,remaining parasite growth % (stronger effect = lower value),[4],-0.824%
same,"activity, percent of control",[5],0.498%
same,"remaining proliferation (% of control), lower = more inhibition",[6],-0.148%
same,"parasite growth, % of DMSO control",[7],6.1%
same,"parasite growth remaining, % of DMSO control (lower = more inhibition)",[8],7.28%
same,"parasite growth, % of control (lower = inhibition)",[9],19.6%
same,"growth, % of control",[10],4.33%
same,Potency,[2],inactive
Cc1ccc(S(=O)(=O)Nc2ccc(C(=O)Nc3nc(-c4ccc(Cl)cc4)cs3)cc2)cc1,Potency,[1],3.06 µM (active)
same,Potency,[2],inactive
Cc1nc(NC2CCCCC2)c2nc(-c3ccccc3)n(CC3CCN(C)CC3)c2n1,Potency,[12],inactive
same,Potency,[2],inactive
